Measurements reported in PubChem BioAssay AID1963322 (National Center for Advancing Translational Sciences (NCATS), 2024).
Inconclusive results are not listed. Values without a mark were called inactive. Active and inactive are the calls of the source. Calls come from the whole dose curve.

Molecular target: cAMP-dependent protein kinase catalytic subunit alpha (Homo sapiens) (UniProt P17612)
Experiment: Protein Kinase A (PKA-HiBiT) SDR gain of signal screen
Details: PKA-HiBiT structural dynamics response (SDR), luminescence gain of signal; series mostly up to 32.9 µM; activity change, positive = signal gain: at the top concentration
Description: National Center for Advancing Translational Sciences (NCATS),
National Institute of Health (NIH), Maryland
Discovery and optimization of novel protein-binding ligands underlies many of the methods and applications of biology, drug discovery, clinical diagnostics, and environmental toxicology. Assays for detecting the interaction of, for example, a molecule with a macromolecular target also referred to here as the target of interest (TOI) is dependent on a compatible output technology. Depending on the nature and knowledge surrounding the TOI, whether a receptor, enzyme, regulatory subunit or scaffold, or a sequence-defined nucleic acid folded into a complex tertiary structure, assay strategies can vary widely.
Here we exploit ligand-biased changes in the structural dynamics of the target protein to control reporter alpha complementation allowing a non-competitive, non-functional, non-separation measure of ligand-target interaction.
Using a chemical library of >1,200 compounds enriched for scaffolds known to be associated with the inhibition of firefly luciferase (FLuc) activity (PubChem AIDs 2309) we first illustrate and compare the Structural Dynamics Response (SDR) assay vs. the standard functional FLuc enzyme assay (2). Secondly, we show the specificity and sensitivity of the SDR for the Abelson tyrosine kinase (ABL1) compared to the serine/threonine protein kinase A, using an enriched chemical library of 128 compounds selected, in part, for activity annotated with ABL1 kinase activity using the Pharos database (3).
(1) A. S. Dixon et al., NanoLuc Complementation Reporter Optimized for Accurate Measurement of Protein Interactions in Cells. ACS Chem Biol 11, 400-408 (2016).
Chemistry & Biology, 19, 1060 - 1072 (2012).
(3) K. J. Kelleher et al., Pharos 2023: an integrated resource for the understudied human proteome. Nucleic Acids Res 51, D1405-D1416 (2023).
PROTOCOL TABLE (as described by Inglese J, Shamu CE and Guy RK. 2007)
SEQUENCE No. (e.g., 1, 2, 3, etc.); […] (e.g., C. elegans, Compounds, Incubation, Read, etc.); VALUE and DESCRIPTION.
1. Reagent. Dispense 4 uL PKA-N-HiBiT enzyme per well at a final enzyme concentration of 10 nM in buffer into columns 2-48 of four replicate Greiner 1536-well white,solid bottom high base, medium plates per assay. Dispense respective buffer without enzyme at 4 uL/well in column 1 of assay plates using BioRaptr 2.
2. Compounds. Library compounds added at 23 nL/well by pin transfer. DMSO neutral control and H-89 positive control added at 25 nL/well, transfer by Mosquito dispenser.
3. Incubation. Incubate enzyme and compounds at room temperature for 30 min, protect from light.
4. Reagent. (SDR assay) Add 3 uL/well of Nano-Glo HiBiT reagent (Promega) to assay plates.
5. Incubation. (SDR assay) Incubate enzyme solution HiBiT reagent at room temperature for 10 min, protected from light.
6. Detector. (SDR assay) Luminescence measured using CCD-based camera (ViewLux) with settings as follows: Exposure, 1 sec; Gain, High; Speed, Slow; Binning, 2X.

SMILES | activity change, positive = signal gain | Potency
CC1(C)OCCn2c1nc1c(N3CCOCC3)nc(-c3cnc(N)nc3)nc12 | 4.3% | 
COc1cc2c(cc1OC)-c1[nH]nc(Nc3cccc(F)c3)c1C2 | 5.36% | 
CCNC(=O)Nc1ccc(-c2nc3c(c(N4CCOC[C@@H]4C)n2)CCN(c2ncccn2)C3)cc1 | 2.32% | 
Cc1cc(NC(=O)c2ccc(C)c(Nc3nccc(-c4cccnc4)n3)c2)cc(-n2cnc(C)c2)c1 | -7.69% | 
COc1ccc2c(Oc3ccc(NC(=O)c4c(C)n(CC(C)(C)O)n(-c5ccccc5)c4=O)nc3)ccnc2c1 | -19.2% | 
CCCCNc1ncc2c(-c3ccc(S(=O)(=O)N4CCOCC4)cc3)nn(C3CCC(O)CC3)c2n1 (stereo not given) | 15.8% | 
Nc1nc(NCCNc2ncc(-n3ccnc3)c(-c3ccc(Cl)cc3Cl)n2)ccc1[N+](=O)[O-] | -35.6% | 
Cc1cccc(C)c1-n1c(=O)c2cnc(Nc3ccc(N4CCN(C)CC4)cc3)nc2n2c3ccccc3nc12 | -44.7% | 
CNS(=O)(=O)c1ccc2c(c1)/C(=C/c1[nH]c3c(c1CCCN1CCN(C)CC1)CCCC3)C(=O)N2 | -31.7% | 
CN1CCN(C2CCC(n3cc(-c4ccc(Oc5ccccc5)cc4)c4c(N)ncnc43)CC2)CC1 (stereo not given) | -10.5% | 
COc1ccc(S(=O)(=O)N(C(C)=O)c2ccccc2/C=C/c2cc[n+]([O-])cc2)cc1 | 5.77% | 
CCn1c(=O)c(-c2ccc(Cl)cc2Cl)cc2cnc(Nc3ccc(N4CCNCC4)c(F)c3)nc21 | 15.1% | 
O=C(NCCO)c1cccc(-c2cc(Nc3ccc(OC(F)(F)F)cc3)ncn2)c1 | 1.64% | 
Nc1nc(Nc2ccc(S(N)(=O)=O)cc2)n(C(=S)Nc2c(F)cccc2F)n1 |  | 11.1 µM (active)
Nc1ncc(-c2cnn(CCO)c2)c2scc(-c3ccc(NC(=O)Nc4cccc(F)c4)cc3)c12 | 3.77% | 
COc1cc2ncnc(-n3nc(-c4ccccn4)nc3N)c2cc1OC | 6.78% [at 16.4 µM] | 
Cc1sc2c(c1C)C(c1ccc(Cl)cc1)=N[C@@H](CC(=O)Nc1ccc(OCCOCCOCCOCCNc3cccc4c3C(=O)N(C3CCC(=O)NC3=O)C4=O)cc1)c1nnc(C)n1-2 (stereo not given in full) | 4.85% | 
Cc1cn(-c2cccc(NC(=O)c3ccc(C)c(Nc4nccc(-c5cccnc5)n4)c3)c2)cn1 | -0.576% | 
CCN(CC)CCOc1ccc(Nc2ncc3cc(-c4c(Cl)cccc4Cl)c(=O)n(C)c3n2)cc1 | -49.5% | 
Cc1cc(C)c(/C=C2\C(=O)Nc3ccccc32)[nH]1 | -43.1% | 

SMILES | activity change, positive = signal gain | Potency
CN1CCN(CCOc2cc(OC3CCOCC3)c3c(Nc4c(Cl)ccc5c4OCO5)ncnc3c2)CC1 | 5.07% | 
Cc1cc(F)ccc1-c1nc(NC(CO)CO)nc2c1ccc(=O)n2-c1c(F)cccc1F | 4.46% | 
O=c1cc(N2CCOCC2)nc2c3ccccc3ccn12 | 2.48% | 
CSc1cccc(Nc2ncc3cc(-c4c(Cl)cccc4Cl)c(=O)n(C)c3n2)c1 | -1.1% | 
CO[C@H]1/C=C/O[C@@]2(C)Oc3c(C)c(O)c4c(O)c(c(/C=N\N5CCN(C6CCCC6)CC5)c(O)c4c3C2=O)NC(=O)/C(C)=C\C=C\[C@H](C)[C@H](O)[C@@H](C)[C@@H](O)[C@@H](C)[C@H](OC(C)=O)[C@@H]1C | -45.8% | 
Cc1nc(NC(=O)N2CCC[C@H]2C(N)=O)sc1-c1ccnc(C(C)(C)C(F)(F)F)c1 | -0.666% | 
CCN1/C(=C\C(C)=O)Sc2ccc(OC)cc21 | 8.08% | 
Oc1ccc(-c2ccc(-c3cc(Nc4cccc(CNC5CC5)c4)n[nH]3)cc2)c(O)c1 |  | 10.7 µM (active)
N#Cc1ccc2ncnc(NCCc3ccccc3)c2c1 | -3.27% | 
C#Cc1cccc(Nc2ncnc3cc4c(cc23)OCCOCCOCCO4)c1 | 4.44% | 
Cc1cc(O)c2c(c1)C(=O)c1cc(O)cc(O)c1C2=O | -17% | 
COc1cc(N2CCC(O)CC2)ccc1Nc1nc(Nc2ccccc2S(=O)(=O)C(C)C)c2[nH]cnc2n1 | 17.5% | 
COc1cc2c(Oc3ccc4[nH]c(C)cc4c3F)ncnc2cc1OCCCN1CCCC1 | 5.25% | 
COc1ccc(-n2c(SCC#N)nc3sc4c(c3c2=O)CCCC4)cc1 | 5.77% | 
O=C(NC1CCNCC1)c1[nH]ncc1NC(=O)c1c(Cl)cccc1Cl | 1.69% | 
O=C(c1cccc(Cl)c1F)N1CCN(Cc2cccc(Nc3nccs3)n2)CC1 | -14.8% | 
Nc1ncccc1-c1nc2ccc(-c3ccccc3)nc2n1-c1ccc(C2(N)CCC2)cc1 | 2.31% | 
Cc1cc(F)ccc1-c1nc(NCCN=C(N)NC#N)nc2c1ccc(=O)n2-c1c(F)cccc1F | 4.31% | 
O=C1CCC(N2C(=O)c3ccccc3C2=O)C(=O)N1 (stereo not given) | -9.83% | 
COc1cc2nccc(Oc3ccc(NC(=O)Nc4ccc(F)cc4F)c(F)c3)c2cc1OC | 5.98% | 
